Data published in ChEMBL document CHEMBL2218924, “A broad activity screen in support of a chemogenomic map for kinase signalling research and drug discovery” (Biochem J, 2013).

Key:
[1] = target: T1, CDK3/cyclin E (Homo sapiens) (UniProt P24864+O96020+Q00526); settings: at 1 µM
[2] = target: T1, CDK3/cyclin E (Homo sapiens); settings: at 10 µM
[3] = target: T2, Cyclin-dependent kinase 5/CDK5 activator 1 (Homo sapiens) (UniProt Q00535+Q15078); settings: at 1 µM
[4] = target: T2, Cyclin-dependent kinase 5/CDK5 activator 1 (Homo sapiens); settings: at 10 µM
[5] = target: T2, Cyclin-dependent kinase 5/CDK5 activator 1 (Homo sapiens); settings: at 1 µM; remark: listed apart in the source
[6] = target: T2, Cyclin-dependent kinase 5/CDK5 activator 1 (Homo sapiens); settings: at 10 µM; remark: listed apart in the source
[7] = target: T3, CDK6/cyclin D3 (Homo sapiens) (UniProt P30281+Q00534); settings: at 1 µM
[8] = target: T3, CDK6/cyclin D3 (Homo sapiens); settings: at 10 µM
[9] = target: T4, Cyclin-dependent kinase 7/ cyclin H (Homo sapiens) (UniProt P51946+P50613); settings: at 1 µM
[10] = target: T4, Cyclin-dependent kinase 7/ cyclin H (Homo sapiens); settings: at 10 µM
[11] = target: T5, CDK9/cyclin T1 (Homo sapiens) (UniProt O60563+P50750); settings: at 1 µM
[12] = target: T5, CDK9/cyclin T1 (Homo sapiens); settings: at 10 µM
[13] = target: T6, Serine/threonine-protein kinase Chk1 (Homo sapiens) (UniProt O14757); settings: at 1 µM
T6 sequence (whole entry): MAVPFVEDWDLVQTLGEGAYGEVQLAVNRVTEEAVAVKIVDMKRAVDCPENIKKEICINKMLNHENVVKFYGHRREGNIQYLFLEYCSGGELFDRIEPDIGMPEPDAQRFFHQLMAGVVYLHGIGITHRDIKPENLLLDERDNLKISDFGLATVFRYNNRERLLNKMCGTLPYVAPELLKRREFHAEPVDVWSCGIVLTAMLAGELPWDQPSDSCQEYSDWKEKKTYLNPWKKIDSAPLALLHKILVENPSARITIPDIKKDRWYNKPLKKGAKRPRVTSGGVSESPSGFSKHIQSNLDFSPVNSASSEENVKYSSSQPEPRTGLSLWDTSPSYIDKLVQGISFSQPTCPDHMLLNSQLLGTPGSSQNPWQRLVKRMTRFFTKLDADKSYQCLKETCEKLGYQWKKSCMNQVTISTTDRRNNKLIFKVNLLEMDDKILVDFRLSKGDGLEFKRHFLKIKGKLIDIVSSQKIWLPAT

[14] = target: T6, Serine/threonine-protein kinase Chk1 (Homo sapiens); settings: at 10 µM
[15] = target: Serine/threonine-protein kinase Chk2 (Homo sapiens) (UniProt O96017); settings: at 1 µM
[16] = target: Serine/threonine-protein kinase Chk2 (Homo sapiens) (UniProt O96017); settings: at 10 µM
[17] = target: Casein kinase I isoform gamma-1 (Homo sapiens) (UniProt Q9HCP0); settings: at 1 µM
[18] = target: Casein kinase I isoform gamma-1 (Homo sapiens) (UniProt Q9HCP0); settings: at 10 µM
[19] = target: Casein kinase I isoform delta (Homo sapiens) (UniProt P48730); settings: at 1 µM
[20] = target: Casein kinase I isoform delta (Homo sapiens) (UniProt P48730); settings: at 10 µM

Chain of Casein kinase I isoform gamma-1 (Homo sapiens) (Q9HCP0 whole entry, looked up, canonical isoform): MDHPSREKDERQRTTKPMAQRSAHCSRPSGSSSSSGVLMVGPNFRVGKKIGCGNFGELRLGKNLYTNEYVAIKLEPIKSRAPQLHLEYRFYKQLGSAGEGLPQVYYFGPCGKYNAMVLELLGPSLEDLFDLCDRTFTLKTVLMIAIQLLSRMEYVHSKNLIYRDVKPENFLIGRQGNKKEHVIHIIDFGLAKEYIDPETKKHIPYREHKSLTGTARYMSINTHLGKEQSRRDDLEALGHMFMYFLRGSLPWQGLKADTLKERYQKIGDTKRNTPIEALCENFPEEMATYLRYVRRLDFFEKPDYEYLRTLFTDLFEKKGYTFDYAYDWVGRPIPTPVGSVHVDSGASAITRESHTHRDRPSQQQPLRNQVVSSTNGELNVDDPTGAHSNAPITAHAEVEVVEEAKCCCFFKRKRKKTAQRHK
Chain of Serine/threonine-protein kinase Chk2 (Homo sapiens) (O96017 whole entry, canonical isoform): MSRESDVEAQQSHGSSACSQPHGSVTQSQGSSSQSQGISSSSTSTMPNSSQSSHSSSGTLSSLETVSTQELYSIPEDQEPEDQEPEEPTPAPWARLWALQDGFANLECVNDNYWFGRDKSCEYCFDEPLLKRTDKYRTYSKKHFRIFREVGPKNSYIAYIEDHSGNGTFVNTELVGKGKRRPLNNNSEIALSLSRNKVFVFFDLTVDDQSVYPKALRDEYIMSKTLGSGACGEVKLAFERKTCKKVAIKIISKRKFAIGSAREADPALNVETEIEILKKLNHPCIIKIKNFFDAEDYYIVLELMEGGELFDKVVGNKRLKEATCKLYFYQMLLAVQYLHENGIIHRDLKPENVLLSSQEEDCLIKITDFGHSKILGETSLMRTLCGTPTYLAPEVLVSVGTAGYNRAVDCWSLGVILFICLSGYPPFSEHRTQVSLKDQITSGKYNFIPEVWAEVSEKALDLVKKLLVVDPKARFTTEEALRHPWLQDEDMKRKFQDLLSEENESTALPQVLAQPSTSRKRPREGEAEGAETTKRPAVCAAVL
T1 sequence (O96020 whole entry, looked up): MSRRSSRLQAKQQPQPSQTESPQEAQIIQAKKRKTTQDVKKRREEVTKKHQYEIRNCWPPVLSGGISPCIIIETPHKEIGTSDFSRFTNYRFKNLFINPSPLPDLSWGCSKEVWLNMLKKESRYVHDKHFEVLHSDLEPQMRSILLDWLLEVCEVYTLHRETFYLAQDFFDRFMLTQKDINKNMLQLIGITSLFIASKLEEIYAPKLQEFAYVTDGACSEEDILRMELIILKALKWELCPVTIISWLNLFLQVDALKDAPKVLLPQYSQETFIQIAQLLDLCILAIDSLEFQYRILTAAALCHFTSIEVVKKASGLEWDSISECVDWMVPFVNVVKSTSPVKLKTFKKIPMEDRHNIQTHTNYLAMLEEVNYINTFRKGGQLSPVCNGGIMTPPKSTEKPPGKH
T1 sequence (P24864 whole entry, looked up): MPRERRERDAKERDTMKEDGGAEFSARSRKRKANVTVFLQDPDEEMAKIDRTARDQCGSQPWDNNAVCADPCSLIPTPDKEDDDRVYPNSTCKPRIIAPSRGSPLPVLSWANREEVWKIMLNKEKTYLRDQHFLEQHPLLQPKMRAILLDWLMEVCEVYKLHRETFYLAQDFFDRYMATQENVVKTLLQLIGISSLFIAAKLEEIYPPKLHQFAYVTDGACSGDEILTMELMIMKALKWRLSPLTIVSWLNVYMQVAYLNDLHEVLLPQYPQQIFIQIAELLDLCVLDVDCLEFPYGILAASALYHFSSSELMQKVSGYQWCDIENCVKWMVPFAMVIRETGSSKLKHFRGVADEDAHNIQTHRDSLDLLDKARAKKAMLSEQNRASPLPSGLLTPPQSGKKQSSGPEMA
T1 sequence (Q00526 whole entry, looked up): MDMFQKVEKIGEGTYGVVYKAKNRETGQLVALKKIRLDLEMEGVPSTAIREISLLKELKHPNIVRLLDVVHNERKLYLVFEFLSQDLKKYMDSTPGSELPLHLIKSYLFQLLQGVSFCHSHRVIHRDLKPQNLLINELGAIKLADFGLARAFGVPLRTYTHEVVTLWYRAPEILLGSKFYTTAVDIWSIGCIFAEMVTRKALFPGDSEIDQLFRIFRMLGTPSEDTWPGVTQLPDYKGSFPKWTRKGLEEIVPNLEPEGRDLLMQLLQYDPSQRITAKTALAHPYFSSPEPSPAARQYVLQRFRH
Chain of Casein kinase I isoform delta (Homo sapiens) (P48730 whole entry, looked up, canonical isoform): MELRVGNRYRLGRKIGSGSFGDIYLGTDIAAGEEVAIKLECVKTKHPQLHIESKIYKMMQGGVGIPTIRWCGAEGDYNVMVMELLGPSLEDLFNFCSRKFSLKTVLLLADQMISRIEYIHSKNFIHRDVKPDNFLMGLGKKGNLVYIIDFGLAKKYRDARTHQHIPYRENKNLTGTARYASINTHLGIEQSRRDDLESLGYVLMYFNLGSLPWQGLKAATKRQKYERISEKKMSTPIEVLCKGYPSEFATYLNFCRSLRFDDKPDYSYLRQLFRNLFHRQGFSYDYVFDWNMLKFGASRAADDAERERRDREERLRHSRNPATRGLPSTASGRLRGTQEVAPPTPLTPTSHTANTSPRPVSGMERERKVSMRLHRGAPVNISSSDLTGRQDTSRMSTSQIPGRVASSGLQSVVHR

| SMILES | residual activity [1] | residual activity [2] | residual activity [3] | residual activity [4] | residual activity [5] | residual activity [6] | residual activity [7] | residual activity [8] | residual activity [9] | residual activity [10] | residual activity [11] | residual activity [12] | residual activity [13] | residual activity [14] | residual activity [15] | residual activity [16] | residual activity [17] | residual activity [18] | residual activity [19] | residual activity [20] |
| --- | --- | --- | --- | --- | --- | --- | --- | --- | --- | --- | --- | --- | --- | --- | --- | --- | --- | --- | --- | --- |
| CC#CC(=O)Nc1cc2c(Nc3ccc(F)c(Cl)c3)ncnc2cn1 | 97% | 86% | 90% | 89% | 82% | 103% | 96% | 86% | 82% | 108% | 97% | 96% | 89% | 98% | 99% | 108% | 89% | 95% | 93% | 106% |
| Cc1ccc(S(=O)(=O)/C=C/C#N)cc1 | 93% | 96% | 102% | 101% | 100% | 80% | 95% | 93% | 101% | 90% | 102% | 87% | 99% | 89% | 85% | 78% | 80% | 83% | 96% | 89% |
| Oc1ccc(Nc2nc(-c3ccc(Cl)cc3)cs2)cc1 | 108% | 80% | 102% | 90% | 120% | 98% | 112% | 101% | 106% | 89% | 104% | 99% | 99% | 104% | 64% | 40% | 113% | 98% | 79% | 72% |
| Cc1cc2ncc(-c3ccccc3)nc2cc1C | 96% | 90% | 102% | 94% | 93% | 110% | 107% | 88% | 102% | 97% | 105% | 85% | 94% | 92% | 84% | 89% | 93% | 87% | 87% | 55% |
| C[C@@H](N)[C@H]1CC[C@H](C(=O)Nc2ccncc2)CC1 | 117% | 112% | 99% | 85% | 117% | 78% | 108% | 109% | 101% | 93% | 97% | 57% | 107% | 104% | 103% | 97% | 102% | 99% | 103% | 110% |
| Nc1nc(Nc2ccc(S(N)(=O)=O)cc2)nn1C(=S)Nc1c(F)cccc1F | -2% | 0% | -2% | -1% | -2% | -1% | 19% | 3% | 2% | -2% | 0% | -1% | 0% | -1% | 4% | 0% | 4% | 1% | 59% | 16% |
| O=C1NC(=O)/C(=C/c2ccc3c(c2)OC(F)(F)O3)S1 | 104% | 89% | 102% | 91% | 101% | 94% | 98% | 90% | 88% | 86% | 94% | 77% | 94% | 88% | 93% | 85% | 95% | 94% | 80% | 65% |
| N#C/C(=C(\N)Sc1ccc(N)cc1)c1ccccc1C(F)(F)F | 96% | 86% | 90% | 92% | 110% | 100% | 98% | 88% | 102% | 94% | 81% | 96% | 90% | 86% | 94% | 81% | 103% | 87% | 87% | 82% |
| COc1cc2ncnc(Nc3ccc(NC(=O)c4ccccc4)cc3)c2cc1OC | 107% | 97% | 105% | 99% | 101% | 101% | 111% | 102% | 97% | 102% | 111% | 100% | 97% | 99% | 34% | 8% | 92% | 78% | 79% | 69% |
| CCN(CC)CCCCN1c2ccccc2Oc2ccc(Cl)cc21 | 117% | 94% | 99% | 102% | 100% | 105% | 108% | 103% | 89% | 105% | 108% | 108% | 99% | 103% | 94% | 103% | 102% | 103% | 95% | 96% |
| CCC(=O)Nc1ccc2ncnc(Nc3cccc(Br)c3)c2c1 | 101% | 78% | 102% | 113% | 79% | 101% | 84% | 81% | 86% | 95% | 102% | 86% | 85% | 87% | 95% | 87% | 87% | 95% | 97% | 100% |
| CNc1cc2c(Nc3cccc(Br)c3)ncnc2cn1 | 88% | 83% | 98% | 110% | 79% | 89% | 94% | 81% | 87% | 74% | 86% | 86% | 88% | 77% | 97% | 56% | 101% | 69% | 111% | 90% |
| Cn1cnc2cc3c(Nc4cccc(Br)c4)ncnc3cc21 | 102% | 81% | 96% | 104% | 98% | 90% | 99% | 92% | 84% | 102% | 108% | 93% | 95% | 92% | 89% | 56% | 84% | 81% | 87% | 64% |
| COc1cc2ncnc(Nc3ccc(Oc4ccccc4)cc3)c2cc1OC | 94% | 91% | 108% | 92% | 98% | 109% | 101% | 92% | 98% | 100% | 99% | 93% | 76% | 88% | 24% | 8% | 93% | 89% | 83% | 101% |
| Cc1nc(-c2ccccc2)c(-c2ccncc2)o1 | 92% | 91% | 96% | 94% | 129% | 93% | 110% | 86% | 105% | 96% | 111% | 98% | 102% | 98% | 91% | 72% | 111% | 82% | 44% | 8% |
| CC[n+]1c(/C=C/N(C)c2ccccc2)n(-c2ccccc2)c2ccc(-c3nc4ccccc4s3)cc21 | 108% | 90% | 115% | 92% | 101% | 95% | 105% | 104% | 97% | 100% | 119% | 125% | 94% | 83% | 92% | 80% | 84% | 100% | 87% | 93% |
| c1ccc(-c2n[nH]c3c2oc2ccccc23)cc1 | 98% | 41% | 67% | 27% | 77% | 31% | 75% | 30% | 84% | 91% | 88% | 78% | 86% | 89% | 85% | 57% | 87% | 73% | 75% | 33% |
| Ic1cccc(CSc2nnc(-c3ccncc3)o2)c1 | 70% | 57% | 5% | 4% | 8% | 3% | 80% | 73% | 93% | 72% | 75% | 87% | 57% | 49% | 72% | 65% | 101% | 84% | 83% | 75% |
| CC(C)n1cnc2/c(=N/c3cccc(Cl)c3)nc(NCCO)[nH]c21 | 44% | 8% | 3% | 0% | 8% | 1% | 92% | 58% | 45% | 7% | 63% | 24% | 38% | 25% | 64% | 21% | 8% | 0% | 37% | 7% |
| COc1ccc(S(=O)(=O)N(CCO)c2ccccc2CN(C)C/C=C/c2ccc(Cl)cc2)cc1 | 92% | 80% | 91% | 84% | 90% | 97% | 97% | 86% | 102% | 88% | 87% | 113% | 92% | 89% | 103% | 73% | 103% | 75% | 87% | 66% |
| Cn1nc2c3c(cccc31)C(=O)c1ccccc1-2 | 89% | 72% | 83% | 93% | 97% | 80% | 92% | 76% | 91% | 73% | 94% | 90% | 94% | 75% | 75% | 40% | 99% | 82% | 15% | 1% |
| O=C1NC(=O)c2cc(Nc3ccc(F)cc3)c(Nc3ccc(F)cc3)cc21 | 86% | 66% | 112% | 49% | 81% | 60% | 98% | 86% | 78% | 112% | 100% | 88% | 85% | 103% | 84% | 77% | 86% | 68% | 84% | 45% |
| O=C1c2ccccc2-[n+]2ccc3c([nH]c4ccccc43)c21 | 87% | 81% | 72% | 82% | 108% | 82% | 87% | 82% | 99% | 83% | 86% | 92% | 94% | 87% | 77% | 75% | 98% | 81% | 79% | 77% |
| Cc1ccc(NC2=CC(=O)c3sc(C)nc3C2=O)cc1 | 92% | 95% | 102% | 97% | 107% | 87% | 91% | 85% | 97% | 85% | 104% | 106% | 96% | 87% | 96% | 82% | 97% | 88% | 96% | 88% |
| COc1cc2ncnc(Nc3ccc(O)c(Br)c3)c2cc1OC | 84% | 71% | 84% | 51% | 98% | 67% | 87% | 86% | 81% | 78% | 91% | 41% | 80% | 70% | 46% | 11% | 90% | 41% | 81% | 38% |
| COc1cc2ncnc(N3CCN(C(=O)Nc4ccc(Oc5ccccc5)cc4)CC3)c2cc1OC | 79% | 75% | 95% | 55% | 108% | 75% | 82% | 86% | 90% | 93% | 94% | 48% | 82% | 80% | 96% | 96% | 88% | 79% | 78% | 89% |
| Oc1n[nH]c2nnc(-c3c(-c4ccccc4)nn4ccccc34)cc12 | 84% | 87% | 96% | 103% | 105% | 82% | 89% | 83% | 89% | 86% | 90% | 99% | 93% | 81% | 19% | 11% | 94% | 83% | 84% | 54% |
